KLF5 inhibitor: inhibitors of KLF5 expression; DLD-1 KLF5 promoter-luciferase reporter, luminescence; 290,000 tested, 0.23% active; inhibition, % at 5 µM;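 active means inhibition above a per-plate limit of that plate's mean compound inhibition plus 3 SD, cut at about 60% in these data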;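 further: 0% = DMSO wells and 100% = LY294002 at 200 µM; higher means less KLF5 promoter-driven luciferase light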
APP 5UTR inh: APP translation inhibition; SH-SY5Y APP 5'UTR-luciferase reporter, luminescence; inhibition, % at 2 µM; 190,000 tested, 0.82% active;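 active means inhibition above a set limit, derived from the sample mean plus 3 SD, cut at about 45% in these data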
Ba/F3 V617F tox: reduce viability of Ba/F3 cells dependent on JAK2V617F | Ba/F3 EpoR-JAK2V617F viability, ATP luminescence | AID 1446 | inhibition, % at 5.6 µM | 220,000 tested, 1.1% active;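 active means inhibition above the campaign mean plus 3 SD over all tested compounds, cut at about 24% in these data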;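 further: cytokine-independent growth of Ba/F3 cells driven by EpoR plus mutant JAK2; 0% = DMSO-treated cells and 100% = JAK inhibitor I control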
IEC-6 cytotox: kills IEC-6 intestinal cells in KLF5 counter-screen | IEC-6 cytotoxicity, luminescence viability | inhibition, % at 5 µM | 290,000 tested, 0.78% active | AID 1825; in the data active means inhibition above about 22%;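 further: 0% = plate median of test compound wells and 100% = cytotoxic reference compound wells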
BaF3 tox: counter-screen for JAK2V617F inhibitors: parental Ba/F3 viability inhibitors; CellTiter-Glo ATP luminescence; inhibition, % at 5.6 µM; 220,000 tested, 1.1% active; AID 1486;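 active means inhibition above a per-campaign cutoff, the mean inhibition of all tested compounds plus 3 SD, cut at about 27% in these data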;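 further: 0% = DMSO wells and 100% = JAK Inhibitor I control wells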
* marks the source's active call; other numbers are inactive results; . = no result given. Hits are enriched below; roughly 1.8% of the tested compounds scored in any of these assays.

SMILES	KLF5 inhibitor	APP 5UTR inh	Ba/F3 V617F tox	IEC-6 cytotox	BaF3 tox
CC(C)c1nnc(SCC(=O)Nc2ccc3c(c2)OCCO3)n1C	1	.	.	-1	.
COc1ccc(Cl)c2sc(N3CCN(C(C)=O)CC3)nc12	-20	.	.	-1	.
O=C(CSc1nnc2c(n1)[nH]c1ccc(F)cc12)NCc1ccc(F)cc1	-13	.	.	0	.
COC(=O)c1ccc(Oc2cc(C)nc(SC)n2)cc1	12	86*	1	7	5
O=C(NC(=S)NC1CCCCCCCCCCC1)c1cccnc1	-9	2	-2	-4	65*
COc1ccc(C(=O)C(CN2CCOCC2)c2ccccc2)cc1F (stereo not drawn)	26	62*	93*	6	49*
CC(C)Cn1c(/C=N/Nc2nc3ccccc3[nH]2)nc2ccccc21	-32	71*	1	-8	3
C=C(C)COc1ccc(-c2n[nH]c(C)c2Oc2ccccc2OC)c(O)c1	-1	10	4	6	3
CCC(=O)NC(=S)Nc1cccc(NC(=O)c2ccccc2)c1	-12	17	5	9	6
O=C1NC(=O)C(CC(=O)N(Cc2cccs2)C2(C(=O)NC3CCCCC3)CCCCC2)N1 (stereo not drawn)	-22	5	5	0	88*
Cc1cc(NC(=O)Nc2cccc([N+](=O)[O-])c2)no1	-45	-8	0	4	90*
COc1ccccc1N=c1oc2cc(O)ccc2cc1C(N)=O	-57	-5	32*	21	34*
O=C(Nc1ccccc1Cl)OC1CCCCC1	-24	.	.	-2	.
c1cn(CCCNC2=NCCCCC2)cn1	-2	-8	2	2	91*
CC(=O)OC(COC1C[C@@H]2CC[C@@]1(C)C2(C)C)C[N+]1(C)CCCCC1 (stereo partly drawn)	-1	.	1	-1	39*
Cc1cccc(N2CCN(C(=O)c3ccncc3)CC2)c1C	17	4	5	10	7
O=[N+]([O-])c1ccc(Oc2c(F)c(F)nc(N3CCCC3)c2F)cc1	-6	83*	-1	0	5
Cc1csc2ncc(C(=O)N3c4ccccc4CC3C)c(=O)n12 (stereo not drawn)	-24	-2	-2	4	39*
C=CCn1cccc(/C=C/C(=O)c2ccc(C(C)(C)C)cc2)c1=S	-7	14	10	0	46*
Cc1nc2ccc(NS(=O)(=O)c3ccc4c(c3)OCCO4)cc2s1	-41	-11	42*	14	53*
CCOP(=O)(/C(C#N)=C(\C)O)c1ccccc1 (stereo not drawn)	-17	-8	7	1	81*
CC1(C)CC(O)C(C(O)c2cccc([N+](=O)[O-])c2)C(C)(C)N1 (stereo not drawn)	-6	-11	-1	2	0
CC[C@@H](C(=O)[C@@H](C)[C@@H](O)[C@H](C)CCc1ccc(C)c(O)c1C(=O)O)[C@H]1O[C@](CC)([C@H]2CC[C@](O)(CC)[C@H](C)O2)C[C@@H]1C	32	.	.	91*	.
O=C(Nc1ccc(Cl)c(Cl)c1)Nc1nccs1	33	.	73*	78*	71*
Cc1ccsc1C(=O)N(CC(C)C)c1c(N)n(Cc2ccccc2)c(=O)[nH]c1=O	0	.	.	0	.
SMILES	KLF5 inhibitor	APP 5UTR inh	Ba/F3 V617F tox	IEC-6 cytotox	BaF3 tox
CCn1c(=S)sc2c(=O)n(CC(=O)Nc3ccc(Cl)cc3)c(C)nc21	-11	.	.	-1	.
CN1CCc2c(sc3c2C(=O)NC(c2ccco2)N3)C1 (stereo not drawn)	-8	15	-2	8	30*
CCOc1ccccc1N(C)C(=O)C1CCN(S(=O)(=O)c2cccc3nonc23)CC1	-23	63*	-2	-3	5
CC(=NCCc1c(C)[nH]c2ccc(OCc3ccccc3)cc12)C1=C(O)CC(c2ccccc2)CC1=O (stereo not drawn)	-33	-22	-3	-4	3
O=C(c1ccccc1)N1CCN(C(=O)c2nn3c(C(F)(F)F)cc(-c4ccccc4)nc3c2Br)CC1	-5	.	.	6	.
CCCCC[n+]1cccc2c3ccccc3ccc21	49	16	100*	14	77*
O=C(N/N=C/c1sc2ccccc2c1O)c1ccccc1	-18	53*	-3	4	6
O=C(Nc1cccc(F)c1)Nc1ccc2c(c1)OCO2	-125	.	.	4	.
COc1ccc(C(=O)/C=C/C(=O)N(Cc2ccc3c(c2)OCO3)C(C(=O)NC2CCCCC2)c2ccncc2)c(O)c1 (stereo not drawn)	10	-15	0	-8	4
COc1ccc2nc(N/C(N)=N/C(=S)Nc3cccc(C)c3)nc(C)c2c1	1	.	8	-1	24
COc1ccc(C2NCCc3cc(OC)c(OC)cc32)cc1OC (stereo not drawn)	-6	59*	0	-1	2
CCCCC(=NCCc1c(C)[nH]c2ccc(OC)cc12)C1=C(O)CC(c2ccccc2)CC1=O (stereo not drawn)	9	78*	-3	1	4
O=c1c2ccccc2nc(-c2ccco2)n1CCc1ccc(O)cc1	-2	.	.	-1	.
CCCCCCCC[n+]1c(C)n(-c2ccccc2)c2ccc(NC(C)=O)cc21	7	-9	87*	9	74*
CCOC(=O)c1c(C)[nH]c2ccc(O)cc12	-1	50*	4	-6	5
COC(=O)C1=C2SCC(=O)N2C(N)=C(C#N)C1	-12	.	0	-5	-3
COc1cccc(N2CCN(c3ncnc4c3[nH]c3ccc(F)cc34)CC2C)c1 (stereo not drawn)	57	27	63*	36*	53*
NC(=O)COC(=O)CC1CC2CCC1C2 (stereo not drawn)	-5	1	-7	-2	2
CC(C)(C)c1ccc(-c2nc(C=O)c3ccccn23)cc1	-16	-4	0	5	3
CCOc1ccc2nc(SCC(=O)Nc3cc4c(cc3C(C)=O)OCO4)[nH]c2c1	0	-5	1	4	4
CCC(C)NC(=O)Cn1cnc2sc(C)c(S(=O)(=O)N3CCN(c4ccccc4OC)CC3)c2c1=O (stereo not drawn)	-3	.	.	2	.
COc1ccc(NC(=O)Cn2nnc(C(=O)NCc3ccc4c(c3)OCO4)c2N)cc1	-27	10	-2	-18	2
CC(C)(C)SCCNC(=O)/C=C/c1ccccc1	-42	.	0	0	45*
CCCNc1nc2c(c(=O)n(C)c(=O)n2C)n1Cc1cccc(C)c1	-30	-8	42*	4	45*
COc1ccc(-c2nsc3c(N4CCCCC4)ncnc23)cc1	-24	-98	-4	2	1
SMILES	KLF5 inhibitor	APP 5UTR inh	Ba/F3 V617F tox	IEC-6 cytotox	BaF3 tox
O=C1NC(=S)S/C1=C\C=C\c1ccc([N+](=O)[O-])o1	10	.	31*	-28	9
CC1(C)CC(=NNC(=O)c2n[nH]c3c2CCC3)CC(C)(C)N1	-5	82*	1	3	3
Cc1ccc(-c2c[n+](CC(=O)Nc3ccc(C)cc3C)c3n2CCC3)cc1	3	.	-1	1	2
CCc1[nH]nc(C(=O)N/N=C/c2ccncc2)c1C	-72	.	.	3	.
O=C(NC(Cc1ccccc1)C(=O)O)c1cccnc1Cl (stereo not drawn)	-32	.	.	-2	.
COc1ccc(/C=C/C(=O)Oc2cccc(/C=N/NC(=O)COc3c(C)cccc3C)c2)cc1	-24	-15	-3	0	5
COC(=O)COc1ccc(C(C2C(=O)CC(C)(C)CC2=O)C2C(=O)CC(C)(C)CC2=O)cc1	-7	.	.	4	.
Brc1ccc(-c2csc3[n+]2CCCCC3)cc1	-25	0	55*	0	55*
